# Assay results from the supplement of paper PMC8728848.
# This is one part of a sample in which the strongest signals are shown more often than they occur.
# B1: GSL-I (Griffonia simplicifolia) (protein)
# chain: FNLPNFWSDVKDNIIFQGDANTTAGTLQLCKTNQYGNPLQYRAGRALYSDPVQLWDNKTGSVASFYTEFTFFLKITGDGPADGLAFFLAPPDSDVKDAGAYLGLFNKSTATQPSKNQVVAVEFDTWKNTDFPEPSYRHIGINVNSIVSVATKRWEDSDIFSGKIATARISYDGSAKILTVVLSYPDGADYILSHSVDLSKNLPNPIRVGISASTGANQFLTVYVLSWRFSSALQSTSVNAAMGPEIIRTVV
# Columns and labels:
# Assay in all cases: glycan array binding signal (z-score within array); higher = stronger binding
# Conditions in all cases: glycan notation: IUPAC condensed, linker removed
# [1] = molecular target: Fuc(a1-2)Gal(b1-3)GalNAc(a1-3)[Fuc(a1-2)]Gal(b1-4)GlcNAc
# Procedure, shortened: (§1)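 Glycan array data were curated from 3228 arrays in the Consortium for Functional Glycomics database and kept only where the protein sequence was available. Glycan names were converted to IUPAC-condensed notation, and columns mapping to the same glycan were averaged. The binding signal is a within-array Z-score, averaged across arrays of the same protein sequence at different concentrations or buffers and across linkers. Negative Z-scores can be read as non-binding.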
# [2] = molecular target: Fuc(a1-2)Gal(b1-4)Fuc(a1-3)]GlcNAc(b1-2)Man(a1-3)[Fuc(a1-2)Gal(b1-4)[Fuc(a1-3)]GlcNAc(b1-2)Man(a1-6)]Man(b1-4)GlcNAc(b1-4)GlcNAc
# Procedure, shortened: as §1
# [3] = molecular target: Fuc(a1-2)Gal6S(b1-4)Glc6S
# Procedure, shortened: as §1
# [4] = molecular target: Fuc(a1-2)[GalNAc(a1-4)]Gal(b1-4)GlcNAc
# Procedure, shortened: as §1
# [5] = molecular target: Fuc(a1-3)[Gal(b1-4)]Glc6S
# Procedure, shortened: as §1
# [6] = molecular target: Fuc(a1-3)[Gal(b1-4)]GlcNAc(b1-2)Man(a1-3)[Fuc(a1-3)[Gal(b1-4)]GlcNAc(b1-2)Man(a1-6)]Man(b1-4)GlcNAc(b1-4)GlcNAc
# Procedure, shortened: as §1
# [7] = molecular target: Fuc(a1-3)[Gal(b1-4)]GlcNAc(b1-3)Gal(b1-4)[Fuc(a1-3)]GlcNAc(b1-3)Gal(b1-4)[Fuc(a1-3)]GlcNAc
# Procedure, shortened: as §1
# [8] = molecular target: Fuc(a1-3)[Gal(b1-4)]GlcNAc(b1-4)Gal(b1-4)[Fuc(a1-3)]GlcNAc
# Procedure, shortened: as §1
# Fuc(a1-4)GlcNAc = molecular target: Fuc(a1-4)GlcNAc
# Procedure, shortened: as §1
# Fuc(b1-3)GlcNAc = molecular target: Fuc(b1-3)GlcNAc
# Procedure, shortened: as §1
# Gal(a1-3)Gal = molecular target: Gal(a1-3)Gal
# Procedure, shortened: as §1
# [9] = molecular target: Gal(a1-3)Gal(b1-4)GlcNAc(b1-2)Man(a1-3)[Gal(a1-3)Gal(b1-4)GlcNAc(b1-2)Man(a1-6)]Man(b1-4)GlcNAc(b1-4)GlcNAc
# Procedure, shortened: as §1
# [10] = molecular target: Gal(a1-3)Gal(b1-4)[Fuc(a1-3)]GlcNAc
# Procedure, shortened: as §1
# [11] = molecular target: Gal(a1-3)Gal(b1-4)[Fuc(a1-3)]GlcNAc(b1-2)Man(a1-3)[Gal(a1-3)Gal(b1-4)[Fuc(a1-3)]GlcNAc(b1-2)Man(a1-6)]Man(b1-4)GlcNAc(b1-4)GlcNAc
# Procedure, shortened: as §1
# [12] = molecular target: Gal(a1-4)Gal(b1-3)GlcNAc(b1-2)Man(a1-3)[Gal(a1-4)Gal(b1-3)GlcNAc(b1-2)Man(a1-6)]Man(b1-4)GlcNAc(b1-4)GlcNAc
# Procedure, shortened: as §1
# Gal(a1-4)Gal(b1-4)GlcNAc = molecular target: Gal(a1-4)Gal(b1-4)GlcNAc
# Procedure, shortened: as §1
# [13] = molecular target: Gal(a1-4)Gal(b1-4)GlcNAc(b1-2)Man(a1-3)[Gal(a1-4)Gal(b1-4)GlcNAc(b1-2)Man(a1-6)]Man(b1-4)GlcNAc(b1-4)GlcNAc
# Procedure, shortened: as §1
# Gal(a1-4)GlcNAc = molecular target: Gal(a1-4)GlcNAc
# Procedure, shortened: as §1
# Gal(b1-3)GlcNAc(b1-2)Man = molecular target: Gal(b1-3)GlcNAc(b1-2)Man
# Procedure, shortened: as §1
# [14] = molecular target: Gal(b1-3)GlcNAc(b1-3)Gal(b1-4)Glc
# Procedure, shortened: as §1
# [15] = molecular target: Gal(b1-3)GlcNAc(b1-3)Gal(b1-4)GlcNAc
# Procedure, shortened: as §1
# [16] = molecular target: Gal(b1-3)GlcNAc(b1-3)GalNAc
# Procedure, shortened: as §1
# [17] = molecular target: Gal(b1-3)[GlcNAc(b1-6)]GalNAc
# Procedure, shortened: as §1
# [18] = molecular target: Gal(b1-4)GlcNAc(b1-3)[Gal(b1-4)GlcNAc(b1-6)]GalNAc
# Procedure, shortened: as §1
# Gal(b1-4)GlcNAc6P = molecular target: Gal(b1-4)GlcNAc6P
# Procedure, shortened: as §1
# GalNAc(a1-3)Gal = molecular target: GalNAc(a1-3)Gal
# Procedure, shortened: as §1
# GalNAc(a1-3)GalNAc = molecular target: GalNAc(a1-3)GalNAc
# Procedure, shortened: as §1
# [19] = molecular target: GalNAc(a1-3)GalNAc(a1-3)Gal(a1-4)Gal(b1-4)GlcNAc
# Procedure, shortened: as §1
# [20] = molecular target: GalNAc(b1-3)Gal(a1-6)Gal(b1-4)Glc
# Procedure, shortened: as §1
# GalNAc(b1-3)GalNAc = molecular target: GalNAc(b1-3)GalNAc
# Procedure, shortened: as §1
# [21] = molecular target: GalNAc(b1-4)GlcNAc(b1-2)Man
# Procedure, shortened: as §1
# [22] = molecular target: GlcNAc(a1-3)Gal(b1-4)GlcNAc
# Procedure, shortened: as §1
# [23] = molecular target: GlcNAc(b1-2)[GlcNAc(b1-6)]Man(a1-6)[GlcNAc(b1-2)Man(a1-3)]Man(b1-4)GlcNAc(b1-4)GlcNAc
# Procedure, shortened: as §1
# [24] = molecular target: GlcNAc(b1-3)Gal(b1-4)GlcNAc(b1-3)Gal(b1-4)GlcNAc(b1-2)[GlcNAc(b1-3)Gal(b1-4)GlcNAc(b1-3)Gal(b1-4)GlcNAc(b1-6)]Man(a1-6)[GlcNAc(b1-3)Gal(b1-4)GlcNAc(b1-3)Gal(b1-4)GlcNAc(b1-2)Man(a1-3)]Man(b1-4)GlcNAc(b1-4)[Fuc(a1-6)]GlcNAc
# Procedure, shortened: as §1
# [25] = molecular target: GlcNAc(b1-3)Gal(b1-4)GlcNAc(b1-6)[GlcNAc(b1-3)]Gal(b1-4)GlcNAc
# Procedure, shortened: as §1
# GlcNAc(b1-3)Man = molecular target: GlcNAc(b1-3)Man
# Procedure, shortened: as §1
# Kdn(a2-3)Gal(b1-3)GalNAc = molecular target: Kdn(a2-3)Gal(b1-3)GalNAc
# Procedure, shortened: as §1
# [26] = molecular target: Man(a1-2)Man(a1-3)[Man(a1-2)Man(a1-6)]Man(a1-6)[Man(a1-2)Man(a1-2)Man(a1-3)]Man(b1-4)GlcNAc(b1-4)GlcNAc
# Procedure, shortened: as §1
# [27] = molecular target: Man(a1-2)Man(a1-6)[Man(a1-3)]Man(a1-6)[Man(a1-2)Man(a1-2)Man(a1-3)]Man(b1-4)GlcNAc(b1-4)GlcNAc
# Procedure, shortened: as §1
# [28] = molecular target: Man(a1-3)[Man(a1-6)]Man(b1-4)GlcNAc(b1-4)[Fuc(a1-6)]GlcNAc
# Procedure, shortened: as §1
# [29] = molecular target: Neu5Ac(a2-3)Gal(b1-3)GlcNAc(b1-3)Gal(b1-3)GlcNAc
# Procedure, shortened: as §1
# [30] = molecular target: Neu5Ac(a2-3)Gal(b1-4)GlcNAc(b1-2)Man(a1-3)[Neu5Ac(a2-3)Gal(b1-4)GlcNAc(b1-2)Man(a1-6)]Man(b1-4)GlcNAc(b1-4)[Fuc(a1-6)]GlcNAc
# Procedure, shortened: as §1
# [31] = molecular target: Neu5Ac(a2-3)Gal(b1-4)GlcNAc(b1-2)Man(a1-3)[Neu5Ac(a2-6)Gal(b1-4)GlcNAc(b1-2)Man(a1-6)]Man(b1-4)GlcNAc(b1-4)GlcNAc
# Procedure, shortened: as §1
# [32] = molecular target: Neu5Ac(a2-3)Gal(b1-4)GlcNAc(b1-3)Gal(b1-4)GlcNAc(b1-3)Gal(b1-4)GlcNAc
# Procedure, shortened: as §1
# [33] = molecular target: Neu5Ac(a2-3)Gal(b1-4)GlcNAc(b1-3)Gal(b1-4)GlcNAc(b1-3)Gal(b1-4)GlcNAc(b1-2)Man(a1-3)[Neu5Ac(a2-3)Gal(b1-4)GlcNAc(b1-3)Gal(b1-4)GlcNAc(b1-3)Gal(b1-4)GlcNAc(b1-2)Man(a1-6)]GalNAc
# Procedure, shortened: as §1
# [34] = molecular target: Neu5Ac(a2-3)Gal(b1-4)[Fuc(a1-3)]GlcNAc(b1-2)Man
# Procedure, shortened: as §1
# [35] = molecular target: Neu5Ac(a2-6)Gal(b1-4)GlcNAc(b1-2)Man(a1-6)[Gal(b1-4)GlcNAc(b1-2)Man(a1-3)]Man(b1-4)GlcNAc(b1-4)GlcNAc
# Procedure, shortened: as §1
# [36] = molecular target: Neu5Ac(a2-6)Gal(b1-4)GlcNAc(b1-3)Gal(b1-4)GlcNAc(b1-6)[Gal(b1-3)]GalNAc
# Procedure, shortened: as §1
# [37] = molecular target: Neu5Ac(a2-6)Gal(b1-4)GlcNAc(b1-3)GalNAc
# Procedure, shortened: as §1
# [38] = molecular target: Neu5Ac(a2-6)GalNAc(b1-4)GlcNAc6S
# Procedure, shortened: as §1
# [39] = molecular target: Neu5Gc(a2-3)Gal(b1-3)GlcNAc
# Procedure, shortened: as §1
# [40] = molecular target: Neu5Gc(a2-3)Gal(b1-4)[Fuc(a1-3)]GlcNAc
# Procedure, shortened: as §1
# [41] = molecular target: Neu5Gc(b2-6)Gal(b1-4)GlcNAc
# Procedure, shortened: as §1
binder,measurement,setting,value
B1,glycan array binding signal (z-score),[1],-0.242
same,glycan array binding signal (z-score),[2],0.367
same,glycan array binding signal (z-score),[3],-0.216
same,glycan array binding signal (z-score),[4],7.04
same,glycan array binding signal (z-score),[5],-0.16
same,glycan array binding signal (z-score),[6],-0.232
same,glycan array binding signal (z-score),[7],-0.188
same,glycan array binding signal (z-score),[8],-0.311
same,glycan array binding signal (z-score),Fuc(a1-4)GlcNAc,-0.215
same,glycan array binding signal (z-score),Fuc(b1-3)GlcNAc,-0.236
same,glycan array binding signal (z-score),Gal(a1-3)Gal,0.597
same,glycan array binding signal (z-score),[9],5.7
same,glycan array binding signal (z-score),[10],3.4
same,glycan array binding signal (z-score),[11],0.283
same,glycan array binding signal (z-score),[12],9.69
same,glycan array binding signal (z-score),Gal(a1-4)Gal(b1-4)GlcNAc,1.82
same,glycan array binding signal (z-score),[13],3.15
same,glycan array binding signal (z-score),Gal(a1-4)GlcNAc,4.53
same,glycan array binding signal (z-score),Gal(b1-3)GlcNAc(b1-2)Man,-0.124
same,glycan array binding signal (z-score),[14],-0.194
same,glycan array binding signal (z-score),[15],-0.226
same,glycan array binding signal (z-score),[16],-0.203
same,glycan array binding signal (z-score),[17],-0.102
same,glycan array binding signal (z-score),[18],-0.312
same,glycan array binding signal (z-score),Gal(b1-4)GlcNAc6P,-0.178
same,glycan array binding signal (z-score),GalNAc(a1-3)Gal,6.1
same,glycan array binding signal (z-score),GalNAc(a1-3)GalNAc,2.08
same,glycan array binding signal (z-score),[19],1.85
same,glycan array binding signal (z-score),[20],-0.191
same,glycan array binding signal (z-score),GalNAc(b1-3)GalNAc,-0.272
same,glycan array binding signal (z-score),[21],-0.143
same,glycan array binding signal (z-score),[22],-0.199
same,glycan array binding signal (z-score),[23],-0.121
same,glycan array binding signal (z-score),[24],0.036
same,glycan array binding signal (z-score),[25],-0.255
same,glycan array binding signal (z-score),GlcNAc(b1-3)Man,-0.193
same,glycan array binding signal (z-score),Kdn(a2-3)Gal(b1-3)GalNAc,-0.069
same,glycan array binding signal (z-score),[26],-0.033
same,glycan array binding signal (z-score),[27],-0.302
same,glycan array binding signal (z-score),[28],-0.305
same,glycan array binding signal (z-score),[29],-0.152
same,glycan array binding signal (z-score),[30],-0.283
same,glycan array binding signal (z-score),[31],-0.197
same,glycan array binding signal (z-score),[32],-0.261
same,glycan array binding signal (z-score),[33],2.34
same,glycan array binding signal (z-score),[34],-0.227
same,glycan array binding signal (z-score),[35],0.106
same,glycan array binding signal (z-score),[36],-0.048
same,glycan array binding signal (z-score),[37],-0.128
same,glycan array binding signal (z-score),[38],-0.271
same,glycan array binding signal (z-score),[39],-0.164
same,glycan array binding signal (z-score),[40],-0.153
same,glycan array binding signal (z-score),[41],-0.099
